Results as given in PubChem BioAssay (Tox21).
Records with an inconclusive call do not appear. Active and inactive are the calls of the source. Unless noted, calls follow the shape of the dose curve; as a rule, active = well fitted curve in the direction sought with a large enough effect in the repeat runs; inconclusive = weak or mixed curves; inactive = no such curve, though single readings can be large; an effect the other way counts as inactive or inconclusive.

Key:
[1] = qHTS assay for small molecule agonists of the p53 signaling pathway (AID 651631; calls by dose curve; also: nearly all actives have a fitted effect of over 15% in size)
Outline: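 Readout was fluorescence from the LiveBLAzer FRET substrate, applied for 2 h at room temperature after 16 h compound exposure at 37 °C. Cells were the p53RE-bla HCT-116 line, with beta-lactamase driven by p53 response elements.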

[2] = qHTS assay for small molecules that induce genotoxicity in human embryonic kidney cells expressing luciferase-tagged ATAD5 (AID 651632); also: nearly all actives have a fitted effect of over 15% in size
Outline: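 Cells were seeded at 2,000 per well, dosed with compound, and incubated 16 hr at 37C in 5% CO2. Luciferase activity was then quantified after a 30 min room-temperature incubation with Amplite.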

[3] = qHTS assay for small molecules that induce genotoxicity in human embryonic kidney cells expressing luciferase-tagged ATAD5 - cell viability (AID 651634; calls by dose curve; also: nearly all actives have a fitted effect of over 25% in size)
Outline: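 Cells (HEK293T, luciferase-tagged ATAD5) are seeded at 2,000 per well, dosed with compound or DMSO vehicle, and incubated 15.5 hr at 37C and 5% CO2. CellTiter-Fluor is added for 30 min before fluorescence is measured.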

[4] = qHTS assay for small molecule disruptors of the mitochondrial membrane potential - cell viability (AID 720634; calls by dose curve;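 also: human HepG2 liver cancer cells; series mostly up to about 83 µM; nearly all actives have a fitted effect of over 20% in size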)
Outline: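 Cytotoxicity was measured by ATP quantitation in HepG2 wells that had first been treated with compound for 1 hr and stained with m-MPI dye; CellTiter-Glo incubation was 30 min at room temperature.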

[5] = qHTS assay to test for compound auto fluorescence at 590 nm (red) in HepG2 cells (AID 720674)
Outline: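 Intrinsic compound fluorescence in the red window (Ex/Em 540/590 nm) is measured in attached HepG2 cells exposed for 1 hr, DMSO vehicle as baseline, benchmarked to Rose Bengal sodium.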

[6] = qHTS assay to test for compound auto fluorescence at 590 nm (red) in HEK293 cells (AID 720679)
Outline: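 Red-channel autofluorescence (Ex/Em 540/590 nm; Rose Bengal sodium reference) was measured after overnight 37C, 5% CO2 exposure of attached HEK293 cells, 2,000 per well in medium with 10% dialyzed FBS.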

[7] = qHTS assay for small molecule agonists of the p53 signaling pathway - cell viability (AID 651633; calls by dose curve; also: series mostly up to about 83 µM; nearly all actives have a fitted effect of over 30% in size)
Outline: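 p53RE-bla cells, seeded at 4,000 per well and rested 5 h at 37 C/5% CO2, received compounds in DMSO for 16 h at 37 C. CellTiter-Glo was then added, and luminescence was read after 30 min at room temperature to gauge cytotoxicity.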

[8] = qHTS assay for small molecule disruptors of the mitochondrial membrane potential (AID 720635); also: potency is read from the fitted curve at half-maximal effect
Outline: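 HepG2 cells (2,000/well) attached overnight at 37C, then took compound for 1 hr at 37C, 5% CO2. Mito-MPS dye was added for 30 min; fluorescence was read at 490/535 nm (monomers) and 540/590 nm (aggregates).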

[9] = qHTS assay to test for compound auto fluorescence at 535 nm (green) in HepG2 cells (AID 720675)
[10] = qHTS assay to test for compound auto fluorescence at 460 nm (blue) in HEK293 cells (AID 720678)
Outline: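 Blue-channel (Ex/Em 405/460 nm) intensity measured in HEK293 cultures after overnight compound exposure at 37C; signal expressed relative to triamterene. Cells plated 2,000 per well in 10% dialyzed FBS medium and allowed 4-5 hr to attach.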
% is scaled to controls: 0 for no effect and ±100 for the full control effect.

CCOC(=O)CC(CC(=O)OCC)(OC(C)=O)C(=O)OCC
inactive: outcome [1] | outcome [2] | Potency [3] | outcome [4] | outcome [5] | outcome [6]

COCCOCCOCCOC
inactive: outcome [1] | outcome [7] | Potency [3] | outcome [4] | Potency [8] | outcome [5] | outcome [9] | outcome [10] | outcome [6]

Nc1ccc(S(=O)(=O)NC(=O)c2ccccc2)cc1
inactive: outcome [1] | outcome [2] | Potency [3] | outcome [4] | Potency [8] | fluorescence, % of fluorescein control [9] -0.394% [at 18.6 µM] | fluorescence, % of triamterene [10] -0.236% [at 18.6 µM] | fluorescence, % of fluorescent control [6] -0.801% [at 18.6 µM]

C[N+](C)(C)CC(O)CCl (configuration not stated)
inactive: outcome [1] | outcome [2] | outcome [7] | Potency [3] | outcome [5] | outcome [9] | outcome [10] | outcome [6]

O=C1CC[C@H](C(=O)N2CCCCC2)N1
inactive: outcome [1] | outcome [2] | Potency [3] | outcome [4] | Potency [8] | outcome [5] | outcome [9] | outcome [10] | outcome [6]

CC(C)CCO
inactive: outcome [1] | outcome [2] | Potency [3] | outcome [4] | outcome [5] | outcome [9] | outcome [10] | outcome [6]

CC(=O)OC(C(=O)c1ccccc1)c1ccccc1 (configuration not stated)
inactive: outcome [1] | outcome [2] | Potency [3] | outcome [10] | outcome [6]

Nc1ccnc(=O)[nH]1
inactive: outcome [1] | outcome [2] | Potency [3] | outcome [4] | Potency [8] | outcome [5] | outcome [10] | outcome [6]

NS(=O)(=O)c1cc2c(cc1Cl)NC(C(Cl)Cl)NS2(=O)=O (configuration not stated)
inactive: outcome [1] | outcome [2] | outcome [7] | Potency [3] | fluorescence, % of triamterene [10] -0.178% [at 18.6 µM] | fluorescence, % of fluorescent control [6] -0.0605% [at 18.6 µM]

C=CCOc1cc(Cl)ccc1C(=O)NCCN(CC)CC
inactive: outcome [1] | outcome [2] | outcome [7] | Potency [3] | outcome [5] | outcome [9] | outcome [10] | outcome [6]

Nc1c(NC/C=C\COc2cc(CN3CCCCC3)ccn2)c(=O)c1=O
inactive: outcome [1] | outcome [2] | Potency [3] | outcome [4] | Potency [8] | outcome [5] | outcome [10] | outcome [6]

CC(C)c1ccccc1O
inactive: outcome [1] | outcome [2] | Potency [3] | outcome [4] | outcome [5] | outcome [9] | outcome [6]

Cc1ccc2c(c1)c1c3n2CCNC3CCC1 (configuration not stated)
inactive: outcome [1] | outcome [2] | outcome [7] | Potency [3] | outcome [5] | outcome [9] | outcome [6]

CC1=NN(c2ccc(S(=O)(=O)O)cc2)C(=O)C1N=Nc1ccccc1 (configuration not stated)
inactive: outcome [1] | outcome [2] | outcome [7] | outcome [4] | outcome [5] | outcome [9] | outcome [10] | outcome [6]

SCCSCCS
inactive: outcome [1] | outcome [2] | Potency [3] | outcome [5] | outcome [9] | outcome [10] | outcome [6]

CCCCCCCCC(=O)OCC
inactive: outcome [1] | outcome [2] | Potency [3] | outcome [4] | Potency [8] | outcome [5] | outcome [9] | outcome [10] | outcome [6]

O=C(CN1CCN(Cc2ccc3c(c2)OCO3)CC1)N1c2ccccc2Sc2ccccc21
inactive: outcome [1] | outcome [2] | Potency [3] | outcome [4] | Potency [8] | outcome [5] | outcome [9] | outcome [10] | outcome [6]

CCN(Cc1cccc(S(=O)(=O)O)c1)c1ccccc1
inactive: outcome [1] | outcome [2] | outcome [7] | Potency [3] | outcome [5] | outcome [9] | outcome [10] | outcome [6]

BrC/C=C/CBr
inactive: outcome [1] | outcome [2] | outcome [7] | Potency [3] | fluorescence, relative to Rose Bengal [5] -0.458% [at 18.6 µM] | fluorescence, % of fluorescein control [9] -0.0535% [at 18.6 µM] | fluorescence, % of fluorescent control [6] 0.0091% [at 18.6 µM]

CN[C@@H]1[C@H](O)[C@H](NC)[C@H]2O[C@@]3(O)C(=O)C[C@@H](C)O[C@H]3O[C@@H]2[C@H]1O
inactive: outcome [1] | outcome [2] | Potency [3] | outcome [4] | Potency [8] | fluorescence, % of fluorescein control [9] -0.162% [at 18.6 µM] | fluorescence, % of triamterene [10] -0.0174% [at 18.6 µM] | fluorescence, % of fluorescent control [6] 0.0398% [at 18.6 µM]

CCC(C)(CCC(C)C)C(=O)[O-].CCC(C)(CCC(C)C)C(=O)[O-].[Zn+2] (configuration not stated)
inactive: outcome [2] | outcome [7] | Potency [3] | outcome [4] | outcome [5] | outcome [9] | outcome [10] | outcome [6]

C[C@H](CCC(=O)O)[C@H]1CC[C@H]2[C@@H]3[C@H](O)C[C@@H]4C[C@H](O)CC[C@]4(C)[C@H]3C[C@H](O)[C@]12C
inactive: outcome [2] | outcome [7] | Potency [3] | outcome [4] | Potency [8] | outcome [5] | outcome [10] | outcome [6]

CC(=O)OCC(=O)[C@@]1(O)[C@H](OC(C)=O)C[C@H]2[C@@H]3CCC4=CC(=O)C=C[C@]4(C)[C@@]3(F)[C@@H](O)C[C@@]21C
inactive: outcome [2] | outcome [7] | Potency [3] | outcome [4] | outcome [5] | outcome [9] | outcome [10] | outcome [6]

O=P(O)(O)OCC(O)CO (configuration not stated)
inactive: outcome [2] | outcome [7] | Potency [3] | outcome [4] | Potency [8] | outcome [5] | outcome [9] | outcome [6]

c1ccc(CNc2ncnc3nc[nH]c23)cc1
active: Potency [8] 54.5 µM
inactive: outcome [1] | Potency [3] | outcome [4] | outcome [5] | outcome [9] | outcome [10] | outcome [6]

Cc1ccccc1C
inactive: outcome [2] | outcome [7] | Potency [3] | outcome [4] | Potency [8] | outcome [5] | outcome [9] | outcome [10] | outcome [6]

CC1=CC[C@H](CC=O)C1(C)C
inactive: outcome [2] | outcome [7] | Potency [3] | outcome [4] | Potency [8] | outcome [5] | outcome [9] | outcome [6]

Cc1c(C(C)C)c(=O)n(-c2ccccc2)n1C
inactive: outcome [2] | outcome [7] | Potency [3] | outcome [4] | outcome [5] | outcome [9] | outcome [10] | outcome [6]

COc1ccc(/C=N/NC(=O)c2ccncc2)cc1OC
inactive: outcome [2] | outcome [7] | Potency [3] | outcome [4] | Potency [8] | outcome [9] | outcome [10] | outcome [6]

Cc1nc([N+](=O)[O-])cn1-c1ccc([N+](=O)[O-])cc1
inactive: outcome [2] | outcome [7] | Potency [3] | outcome [4] | Potency [8] | outcome [5] | outcome [9] | outcome [10] | outcome [6]

CC(C)(CO)[C@@H](O)C(=O)NCCCO
inactive: outcome [2] | outcome [7] | Potency [3] | outcome [4] | Potency [8] | outcome [5] | outcome [6]

CCCCCCCCCCCCOC(C)=O
inactive: outcome [2] | outcome [7] | Potency [3] | outcome [4] | Potency [8] | outcome [9] | outcome [10] | outcome [6]

C[Si]1(C)N[Si](C)(C)N[Si](C)(C)N1
active: Potency [8] 27.3 µM
inactive: outcome [2] | outcome [7] | Potency [3] | outcome [5] | outcome [9] | outcome [10] | outcome [6]

CC(C)COC(=O)COc1ccc(Cl)cc1Cl
inactive: outcome [2] | outcome [7] | Potency [3] | outcome [4] | Potency [8] | outcome [9] | outcome [6]

CCOC(=O)C(C)(C)C
inactive: outcome [2] | outcome [7] | Potency [3] | outcome [4] | Potency [8] | outcome [9] | outcome [10] | outcome [6]

Cc1ncc([N+](=O)[O-])n1CC(O)CCl (configuration not stated)
inactive: outcome [2] | outcome [7] | Potency [3] | outcome [4] | fluorescence, relative to Rose Bengal [5] -0.0192% [at 18.6 µM] | fluorescence, % of fluorescein control [9] -0.155% [at 18.6 µM] | fluorescence, % of fluorescent control [6] -0.364% [at 18.6 µM]

C=CCOC(=O)c1ccc(C(=O)OCC=C)c(C(=O)OCC=C)c1
inactive: outcome [2] | outcome [7] | Potency [3] | Potency [8] | outcome [5] | outcome [9] | outcome [10] | outcome [6]

CCCCC(CC)C(=O)OC(C)C (configuration not stated)
inactive: outcome [2] | outcome [7] | Potency [3] | outcome [4] | outcome [9] | outcome [10] | outcome [6]

O=C(O)c1ccccc1C(=O)OCc1ccccc1
inactive: outcome [1] | outcome [7] | Potency [3] | outcome [4] | outcome [5] | outcome [9] | outcome [10] | outcome [6]

NCCc1ccn[nH]1
inactive: outcome [2] | outcome [7] | Potency [3] | outcome [4] | Potency [8] | fluorescence, relative to Rose Bengal [5] 0.0089% [at 18.6 µM] | fluorescence, % of triamterene [10] -0.006% [at 18.6 µM] | fluorescence, % of fluorescent control [6] 0.131% [at 18.6 µM]

C[CH2][Ge]([Cl])([CH2]C)[CH2]C
inactive: outcome [2] | outcome [7] | Potency [3] | outcome [4] | outcome [5] | outcome [9] | outcome [10] | outcome [6]

CN=C(NC#N)NCCSCc1csc(N=C(N)N)n1
inactive: outcome [2] | outcome [7] | Potency [3] | Potency [8] | outcome [5] | outcome [9] | outcome [10] | outcome [6]
